From PubChem BioAssay (EPA / NIEHS)
Inconclusive results are not listed. The source made the active and inactive calls. How the source made its calls, unless noted: active means hit-call score of the fitted dose curve at least 0.9, where 1 is the maximum; inconclusive means response in the unintended direction; inactive means score below 0.9.

Assays:
[1] = target: Agonist Androgen Response Element (ARE), AR (gene 367) (UniProt P10275); experiment: OT_AR_ARELUC_AG_1440: Odyssey Thera (OT) 24-hour CHO-K1 Luciferase Assay for Agonist Androgen Response Element (ARE) (AID 2283379)
Procedure, shortened: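 Readout: luciferase bioluminescence from CHO-K1 ARE-luc cells, measured 24 h post-dosing; agonism = increased mean luminescence vs DMSO controls, fitted in positive direction.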

[2] = target: Retinoic acid receptor RXR-alpha (Homo sapiens) (UniProt P19793); experiment: OT_NURR1_NURR1RXRa_0480: Odyssey Thera (OT) 8-hour HEK293T Protein Complementation Assay for Nurr1/retinoid X receptor (RXR) (AID 2283385)
Procedure, shortened: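 Read-out: fluorescence from protein-fragment complementation between Nurr1 and RXRα in human HEK293T cells, 8 h after dosing. DMSO served as negative control; increased signal counted as activity.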

[3] = target: Peroxisome proliferator-activated receptor gamma (Homo sapiens) (UniProt P37231); experiment: OT_PPARg_PPARgSRC1_0480: Odyssey Thera (OT) 8-hour Protein-Complementation Assay for Peroxisome Proliferator-activated Receptor Gamma / SRC-1 Co-activator (AID 2283387);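 further: nuclear to cytoplasmic split Venus YFP fluorescence ratio reporting PPARg SRC-1 interaction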
Procedure, shortened: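 HEK293T transiently transfected with PPARg and SRC-1 fused to Venus YFP fragments, compounds 8 h at 37C. Fixed, Draq5-stained cells imaged; nuclear/cytoplasmic 488 nm fluorescence ratio over at least 350 cells per image; gain fitted versus DMSO.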

[4] = target: Peroxisome proliferator-activated receptor gamma (Homo sapiens) (UniProt P37231); experiment: OT_PPARg_PPARgSRC1_1440: Odyssey Thera (OT) 24-hour Protein-Complementation Assay for Peroxisome Proliferator-activated Receptor Gamma/ SRC-1 Co-activator (AID 2283388)
Procedure, shortened: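 Readout is the 488 nm N/C fluorescence ratio from fixed, Draq5-stained HEK293T cells after 24 h compound exposure. Cells carried transiently transfected PPARg and SRC-1 fused to Venus fragments, transfected 48 h before treatment.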

[5] = target: Estrogen receptor beta (Homo sapiens) (UniProt Q92731); experiment: OT_ER_ERbERb_1440: Odyssey Thera (OT) 24-hour HEK293T Protein-Complementation Assay for Estrogen Receptor-beta/-beta Homodimer (AID 2283380);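 further: fluorescence gain from ER beta LBD homodimer complementation read by laser scanning cytometry; scored as signal increase over DMSO baseline for both agonists and antagonists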
Procedure, shortened: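 Fluorescence increase, nuclear for agonists or whole-cell for antagonists, relative to DMSO vehicle, quantified by laser scanning cytometer after fixation and Draq5 staining. Readout from 24 h treatment of HEK293T cells carrying complementation-paired ER beta LBD (aa 310-547).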

[6] = target: Estrogen receptor (Homo sapiens) (UniProt P03372); experiment: OT_ERa_GFPERaERE_0480: Odyssey Thera (OT) 8-hour HeLa Transcription Induction Assay for Estrogen Receptor (AID 2283381; active means hit-call score of the fitted dose curve at least 0.9, where 1 is the maximum; inactive means score below 0.9)
Procedure, shortened: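 GFP-ERE reporter, HeLa, 8 h exposure. Readout: fluorescence microscopy, high-content image analysis. Fit direction positive vs DMSO negative control.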

[7] = target: Estrogen receptor (Homo sapiens) (UniProt P03372); experiment: OT_ERa_GFPERaERE_0120: Odyssey Thera (OT) 2-hour HeLa Transcription Induction Assay for Estrogen Receptor (AID 2283382)
Procedure, shortened: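 Fluorescence microscopy read-out: inducible fluorescent protein reporter in HeLa cells, imaged 2 h post-dose. Signal increase over DMSO negative control fitted as single primary endpoint via high content image analysis.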

[8] = target: mouse Estrogen Receptor alpha (Era), Esr1 (gene 13982) (UniProt P19785); experiment: NVS_NR_mERa: NovaScreen (NVS) Nuclear Receptor Binding Assay for mouse Estrogen Receptor alpha (Era) (AID 2283378);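 further: hit means loss of bound radioligand signal relative to DMSO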
Procedure, shortened: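 Filter radiodetection of radioligand displacement from extracted receptor protein, measured 18 h post-dose. Single 25 uM concentration in duplicate initially, with concentration-series follow-up. Binding loss fitted relative to DMSO.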

[9] = target: Retinoic acid receptor RXR-alpha (Homo sapiens) (UniProt P19793); experiment: OT_NURR1_NURR1RXRa_1440: Odyssey Thera (OT) 24-hour HEK293T Protein Complementation Assay for Nurr1/retinoid X receptor (RXR) (AID 2283386)
Procedure, shortened: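 Fluorescence PCA read-out; HEK293T; 24 h post-dose; bait/prey fused to reporter fragments; gain-of-signal fit vs DMSO negative control.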

[10] = target: Bile acid receptor (Homo sapiens) (UniProt Q96RI1); experiment: OT_FXR_FXRSRC1_1440: Odyssey Thera (OT) 24-hour HEK293T Protein-Complementation Assay for Farnesoid X receptor/SRC-1 Co-activator (AID 2283384)
Procedure, shortened: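 Fluorescence readout, 24 h post-dose, HEK293T; FXR and SRC-1 fused to complementary reporter fragments, association reconstitutes signal. Positive-direction fit vs DMSO baseline.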

[11] = CEETOX_H295R_11DCORT: CeeTox H295R High-throughput Steroidogenesis Assay for 11-Deoxycortisol (11DCORT) (AID 2283432; active means hit-call score of the fitted dose curve at least 0.9, where 1 is the maximum; inactive means score below 0.9;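 on AC50: 11-deoxycortisol secreted into the medium measured by LC-MS/MS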); details: actives raise or lower the signal
Procedure, shortened: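 H295R cells prestimulated 48 h with 10 uM forskolin, then exposed 48 h to chemical in 0.1% DMSO. 11-Deoxycortisol in medium quantified by HPLC-MS/MS after MTBE extraction; bidirectional fit versus DMSO. MTT viability read in same wells.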

[12] = CEETOX_H295R_OHPREG: CeeTox H295R High-throughput Steroidogenesis Assay for OH-Pregnenolone (OHPREG) (AID 2283434; active means hit-call score of the fitted dose curve at least 0.9, where 1 is the maximum; inactive means score below 0.9); details: actives raise or lower the signal
Procedure, shortened: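 Secreted 17alpha-hydroxypregnenolone measured by HPLC-MS/MS after liquid-liquid extraction. Human adrenal H295R cells received 48 h forskolin (10 uM) stimulation before 48 h chemical exposure at 0.1% final DMSO; MTT viability in same wells; bidirectional fit against DMSO.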

[13] = CEETOX_H295R_OHPROG: CeeTox H295R High-throughput Steroidogenesis Assay for OH-Progesterone (OHPROG) (AID 2283435; active means hit-call score of the fitted dose curve at least 0.9, where 1 is the maximum; inactive means score below 0.9;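 on AC50: 17alpha-hydroxyprogesterone secreted into medium measured by HPLC-MS/MS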); details: actives raise or lower the signal
Procedure, shortened: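 HPLC-MS/MS quantification of 17alpha-hydroxyprogesterone secreted by H295R cells after 48 h chemical exposure, following 48 h 10 uM forskolin prestimulation. Gain or loss of signal fitted relative to DMSO. Viability checked by MTT in the same wells.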

[14] = CEETOX_H295R_CORTISOL: CeeTox H295R High-throughput Steroidogenesis Assay for Cortisol (AID 2283438; active means hit-call score of the fitted dose curve at least 0.9, where 1 is the maximum; inactive means score below 0.9;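 further: cortisol secreted into medium quantified by LC-MS/MS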); details: actives raise or lower the signal
Procedure, shortened: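 Read-out: cortisol in culture medium by reverse-phase C18 HPLC with ESI-positive tandem MS, after MTBE liquid-liquid extraction. Cells: human adrenal H295R, forskolin-primed (10 uM, 48 h) before 48 h chemical exposure in 0.1% DMSO.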

[15] = CEETOX_H295R_DOC: CeeTox H295R High-throughput Steroidogenesis Assay for DOC (AID 2283439; active means hit-call score of the fitted dose curve at least 0.9, where 1 is the maximum; inactive means score below 0.9); details: actives raise or lower the signal
Procedure, shortened: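 Human adrenocortical H295R cells, passages up to 10, received 10 uM forskolin for 48 h before chemical addition. After another 48 h exposure in 0.1% DMSO, secreted DOC was measured by LC-MS/MS, with gain or loss fitted against DMSO controls.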

[16] = CEETOX_H295R_ESTRADIOL: CeeTox H295R High-throughput Steroidogenesis Assay for Estradiol (AID 2283440; active means hit-call score of the fitted dose curve at least 0.9, where 1 is the maximum; inactive means score below 0.9;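 further: estradiol secreted into medium quantified by LC-MS/MS after dansyl derivatisation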); details: actives raise or lower the signal
Procedure, shortened: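 Estradiol in spent medium measured by LC-MS/MS after dansyl chloride derivatisation. Forskolin-primed (10 uM, 48 h) human adrenal H295R cells received test chemical 48 h at 0.1% DMSO; concentrations lowered until MTT viability >/=70%.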

[17] = CEETOX_H295R_ESTRONE: CeeTox H295R High-throughput Steroidogenesis Assay for Estrone (AID 2283441; active means hit-call score of the fitted dose curve at least 0.9, where 1 is the maximum; inactive means score below 0.9;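 further: estrone secreted into medium measured by LC-MS/MS after dansyl derivatization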); details: actives raise or lower the signal
Procedure, shortened: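 Forskolin-stimulated H295R cells are treated 48 h with chemical, and estrone in the medium is measured by LC-MS/MS. Activity is fitted in both directions relative to DMSO controls, with chemicals diluted until MTT viability reaches at least 70%.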

[18] = CEETOX_H295R_ANDR: CeeTox H295R High-throughput Steroidogenesis Assay for Androstenedione (ANDR) (AID 2283436; active means hit-call score of the fitted dose curve at least 0.9, where 1 is the maximum; inactive means score below 0.9); details: actives raise or lower the signal
Procedure, shortened: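 Medium from 48 h chemical-treated H295R adrenal cells was extracted with MTBE and androstenedione measured by LC-MS/MS. Activity was fit in both directions relative to DMSO. Cytotoxic concentrations were re-tested after dilution until MTT viability reached ≥70%.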

Measured: AC50

Estrogen receptor (Homo sapiens), sequence (P03372 whole entry, looked up): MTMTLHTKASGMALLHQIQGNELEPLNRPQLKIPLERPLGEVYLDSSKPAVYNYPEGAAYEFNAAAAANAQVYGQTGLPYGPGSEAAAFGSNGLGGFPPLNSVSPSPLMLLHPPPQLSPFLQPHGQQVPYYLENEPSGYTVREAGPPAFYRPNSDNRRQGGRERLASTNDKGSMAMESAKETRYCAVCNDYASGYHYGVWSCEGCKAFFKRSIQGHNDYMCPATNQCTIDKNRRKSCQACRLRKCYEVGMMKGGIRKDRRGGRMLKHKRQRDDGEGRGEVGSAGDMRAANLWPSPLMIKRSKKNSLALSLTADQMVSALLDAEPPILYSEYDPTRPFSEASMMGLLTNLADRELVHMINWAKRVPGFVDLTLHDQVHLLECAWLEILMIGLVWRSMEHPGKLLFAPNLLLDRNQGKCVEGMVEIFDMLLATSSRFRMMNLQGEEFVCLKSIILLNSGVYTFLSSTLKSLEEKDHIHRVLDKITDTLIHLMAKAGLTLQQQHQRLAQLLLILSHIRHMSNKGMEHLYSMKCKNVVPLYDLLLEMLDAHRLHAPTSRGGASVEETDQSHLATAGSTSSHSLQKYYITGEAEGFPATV
Retinoic acid receptor RXR-alpha (Homo sapiens), sequence (P19793 whole entry, looked up, the tested form may be a part): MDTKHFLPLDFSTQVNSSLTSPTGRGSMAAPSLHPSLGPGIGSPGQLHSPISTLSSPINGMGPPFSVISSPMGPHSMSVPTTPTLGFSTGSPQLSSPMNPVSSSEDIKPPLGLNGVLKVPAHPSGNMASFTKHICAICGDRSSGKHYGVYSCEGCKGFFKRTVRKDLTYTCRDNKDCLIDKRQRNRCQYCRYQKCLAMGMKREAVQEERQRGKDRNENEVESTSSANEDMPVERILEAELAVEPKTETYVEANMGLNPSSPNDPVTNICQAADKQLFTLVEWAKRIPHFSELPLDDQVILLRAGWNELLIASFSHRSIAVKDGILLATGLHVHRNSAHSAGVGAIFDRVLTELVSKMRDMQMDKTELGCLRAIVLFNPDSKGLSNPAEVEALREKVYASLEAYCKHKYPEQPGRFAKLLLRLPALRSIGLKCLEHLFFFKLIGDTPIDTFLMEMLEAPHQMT
mouse Estrogen Receptor alpha (Era), Esr1 (gene 13982), sequence (P19785 whole entry, looked up): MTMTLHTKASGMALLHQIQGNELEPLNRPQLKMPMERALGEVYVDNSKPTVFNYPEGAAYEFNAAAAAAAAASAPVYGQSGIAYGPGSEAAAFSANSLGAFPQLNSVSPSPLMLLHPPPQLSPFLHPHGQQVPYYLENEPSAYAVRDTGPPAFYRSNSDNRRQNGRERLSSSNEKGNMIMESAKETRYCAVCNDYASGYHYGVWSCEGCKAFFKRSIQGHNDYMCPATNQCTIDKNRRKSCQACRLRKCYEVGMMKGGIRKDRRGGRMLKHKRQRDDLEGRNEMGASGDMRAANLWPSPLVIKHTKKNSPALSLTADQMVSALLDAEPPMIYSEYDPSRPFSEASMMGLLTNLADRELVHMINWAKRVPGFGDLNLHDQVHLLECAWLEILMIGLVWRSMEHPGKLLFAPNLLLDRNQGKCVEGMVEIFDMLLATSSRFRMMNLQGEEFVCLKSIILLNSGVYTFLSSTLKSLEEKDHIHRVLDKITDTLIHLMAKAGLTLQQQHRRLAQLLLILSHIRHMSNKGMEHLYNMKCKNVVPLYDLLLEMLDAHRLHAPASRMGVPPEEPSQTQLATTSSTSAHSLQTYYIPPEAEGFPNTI
Estrogen receptor beta (Homo sapiens), sequence (Q92731 whole entry, looked up, the tested form may be a part): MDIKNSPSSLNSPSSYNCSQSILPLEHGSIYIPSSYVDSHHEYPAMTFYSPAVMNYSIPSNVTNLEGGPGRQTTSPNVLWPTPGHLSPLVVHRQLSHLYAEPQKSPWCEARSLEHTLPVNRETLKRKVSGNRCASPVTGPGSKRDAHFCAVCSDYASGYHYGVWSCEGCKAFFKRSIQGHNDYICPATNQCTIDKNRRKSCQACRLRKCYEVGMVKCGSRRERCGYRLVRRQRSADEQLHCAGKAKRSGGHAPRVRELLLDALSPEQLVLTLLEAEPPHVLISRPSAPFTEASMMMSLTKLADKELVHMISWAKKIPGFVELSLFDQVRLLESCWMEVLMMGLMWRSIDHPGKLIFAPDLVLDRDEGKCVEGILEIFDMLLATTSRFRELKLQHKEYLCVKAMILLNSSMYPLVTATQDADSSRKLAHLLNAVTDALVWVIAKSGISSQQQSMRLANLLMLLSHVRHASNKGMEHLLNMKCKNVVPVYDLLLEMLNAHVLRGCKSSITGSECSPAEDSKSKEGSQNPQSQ
Peroxisome proliferator-activated receptor gamma (Homo sapiens), sequence (P37231 whole entry, looked up, the tested form may be a part): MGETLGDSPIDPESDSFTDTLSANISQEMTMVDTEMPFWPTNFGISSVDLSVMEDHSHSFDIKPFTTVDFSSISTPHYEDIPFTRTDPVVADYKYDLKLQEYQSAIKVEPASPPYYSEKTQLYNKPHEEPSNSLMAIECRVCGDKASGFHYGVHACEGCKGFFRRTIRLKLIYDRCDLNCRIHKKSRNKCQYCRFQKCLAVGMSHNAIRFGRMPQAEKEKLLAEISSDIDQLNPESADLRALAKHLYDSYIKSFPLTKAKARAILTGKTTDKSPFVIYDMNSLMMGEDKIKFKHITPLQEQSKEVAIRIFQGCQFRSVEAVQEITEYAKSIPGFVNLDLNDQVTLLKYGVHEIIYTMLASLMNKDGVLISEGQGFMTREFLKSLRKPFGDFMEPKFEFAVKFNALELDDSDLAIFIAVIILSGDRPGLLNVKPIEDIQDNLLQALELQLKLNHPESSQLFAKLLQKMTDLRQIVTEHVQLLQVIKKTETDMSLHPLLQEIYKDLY
Bile acid receptor (Homo sapiens), sequence (Q96RI1 whole entry, looked up, the tested form may be a part): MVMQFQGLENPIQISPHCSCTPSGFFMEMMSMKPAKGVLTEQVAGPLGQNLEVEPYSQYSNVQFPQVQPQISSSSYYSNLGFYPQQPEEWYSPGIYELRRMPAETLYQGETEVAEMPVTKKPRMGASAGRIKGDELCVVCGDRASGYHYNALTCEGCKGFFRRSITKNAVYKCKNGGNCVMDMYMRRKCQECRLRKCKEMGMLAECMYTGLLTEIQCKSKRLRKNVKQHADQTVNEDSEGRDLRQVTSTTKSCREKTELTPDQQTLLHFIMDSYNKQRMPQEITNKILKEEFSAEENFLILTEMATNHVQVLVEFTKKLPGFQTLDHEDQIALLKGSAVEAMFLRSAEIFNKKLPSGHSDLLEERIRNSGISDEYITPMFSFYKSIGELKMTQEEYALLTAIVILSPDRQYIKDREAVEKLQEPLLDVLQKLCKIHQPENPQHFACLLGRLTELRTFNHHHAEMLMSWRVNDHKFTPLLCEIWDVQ
Agonist Androgen Response Element (ARE), AR (gene 367), sequence (P10275 whole entry, looked up): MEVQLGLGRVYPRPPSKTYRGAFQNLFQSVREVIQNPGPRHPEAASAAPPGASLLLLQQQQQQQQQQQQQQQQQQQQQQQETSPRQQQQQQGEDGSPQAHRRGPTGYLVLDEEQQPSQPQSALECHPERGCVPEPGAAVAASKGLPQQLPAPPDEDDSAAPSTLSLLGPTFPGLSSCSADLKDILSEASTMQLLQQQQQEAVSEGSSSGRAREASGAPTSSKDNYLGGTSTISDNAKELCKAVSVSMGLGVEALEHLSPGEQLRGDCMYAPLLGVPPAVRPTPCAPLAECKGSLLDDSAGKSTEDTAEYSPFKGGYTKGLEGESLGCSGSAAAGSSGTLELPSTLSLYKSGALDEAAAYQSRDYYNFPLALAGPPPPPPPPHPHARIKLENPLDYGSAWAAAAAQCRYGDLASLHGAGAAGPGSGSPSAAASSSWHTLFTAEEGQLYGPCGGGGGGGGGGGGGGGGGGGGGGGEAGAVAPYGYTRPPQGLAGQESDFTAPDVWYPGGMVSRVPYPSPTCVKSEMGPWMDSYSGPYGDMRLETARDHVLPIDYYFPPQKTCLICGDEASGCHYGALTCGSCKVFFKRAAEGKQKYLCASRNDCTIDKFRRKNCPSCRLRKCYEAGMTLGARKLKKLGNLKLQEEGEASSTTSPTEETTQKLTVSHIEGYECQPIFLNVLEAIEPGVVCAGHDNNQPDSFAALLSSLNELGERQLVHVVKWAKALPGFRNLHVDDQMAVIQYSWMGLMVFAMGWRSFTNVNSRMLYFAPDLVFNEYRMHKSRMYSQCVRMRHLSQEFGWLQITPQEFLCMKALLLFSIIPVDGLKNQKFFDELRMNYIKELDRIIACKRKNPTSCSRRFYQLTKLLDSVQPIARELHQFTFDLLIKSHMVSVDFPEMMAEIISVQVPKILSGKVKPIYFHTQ

CCCCCCCCCCCCCOS(=O)(=O)O
active: [2] 78.4 µM
inactive: [1] | [3] | [4]

NCCCN1CCOCC1
inactive: [5] | [6] | [7] | [3] | [4]

O=C(O)CCSCCC(=O)O
inactive: [8]

CC1(C)[C@@H]2CC[C@@]1(C)[C@H](O)C2
inactive: [5] | [2] | [9]

CCCCCCCCC
inactive: [5] | [6] | [7] | [9] | [3] | [4]

O=C1c2ccccc2C(=O)N1SC1CCCCC1
inactive: [8] | [5] | [6]
active: [7] 36.3 µM

C=C(C)C(=O)O
inactive: [5] | [6] | [7] | [3] | [4]

Cc1cc(C2(c3cc(C)c(O)cc3C)OS(=O)(=O)c3ccccc32)c(C)cc1O
inactive: [8]

CCC/C=C/C=O
inactive: [1] | [6] | [7] | [3] | [4]

CCN(CC)c1ccc(C(=C2C=CC(=[N+](CC)CC)C=C2)c2ccc(S(=O)(=O)O)cc2S(=O)(=O)[O-])cc1
inactive: [1] | [5] | [3] | [4]

C[Si](O[Si](C)(C)C)O[Si](C)(C)C
inactive: [1] | [9] | [3] | [4]

COC(=O)C1=C(C)NC(C)=C(C(=O)OCCN(C)Cc2ccccc2)C1c1cccc([N+](=O)[O-])c1 (stereo not given)
inactive: [8]

CC1=CC(=O)NS(=O)(=O)O1
inactive: [5] | [2] | [9] | [3] | [4]

Clc1ccc2c(c1)C(N1CCNCC1)=Nc1ccccc1O2
inactive: [8]

CCC(=O)/C=C/C1C(C)=CCCC1(C)C (stereo not given)
active: [10] 82.5 µM
inactive: [5] | [9] | [3] | [4]

CCCc1c(OCCCOc2ccc(OCC(=O)O)cc2)ccc(C(C)=O)c1O
inactive: [8]

COc1ccc(O)cc1
inactive: [1] | [3] | [4]
active: [9] 44.6 µM

O=C[C@@H](O)[C@H](O)[C@H](O)CO
inactive: [9] | [3] | [4]
active: [1] 1.26 µM

NC(=O)Nc1ccc(Cl)cc1
not listed: [1] | [2] | [5] | [10] | [18]
inactive: all other assays above

c1ccc2[nH]ccc2c1
inactive: [1] | [5] | [9] | [3] | [4]

CCCCCCCCCC=O
inactive: [8] | [6] | [7] | [9] | [3] | [4]

CC(=O)OCCOC(C)=O
inactive: [5] | [6] | [7] | [9] | [3] | [4]

c1cc(C(c2ccc(OCC3CO3)cc2)c2ccc(OCC3CO3)cc2)ccc1OCC1CO1 (stereo not given)
inactive: [8]

CCCOCC(C)O (stereo not given)
inactive: [1] | [3] | [4]

BrC1CCC(Br)C(Br)CCC(Br)C(Br)CCC1Br (stereo not given)
active: [10] 17.4 µM
inactive: [1] | [6] | [7] | [9] | [3] | [4]

O=c1cc(-c2ccccc2)oc2cc(O)cc(O)c12
inactive: [1] | [9] | [3] | [4] | [11] | [12] | [18] | [14]
active: [13] 16.6 µM | [15] 12.2 µM

CC1COc2ccccc2N1C(=O)C(Cl)Cl (stereo not given)
inactive: [6] | [7] | [3] | [4] | [16] | [17]
active: [8] 1.88 µM | [11] 25.2 µM | [12] 3.66 µM | [14] 32.3 µM | [15] 10.4 µM

CCCCCCCCCCCCCCCC(=O)OC[C@H](O)[C@H]1OC(=O)C(O)=C1O
active: [9] 84.2 µM
inactive: [1] | [6] | [7] | [3] | [4]

CCCCCCCCC=O
inactive: [8] | [6] | [7] | [10] | [9] | [3] | [4]

O=Nc1ccc(Nc2ccccc2)cc1
active: [8] 46.4 µM | [6] 72.3 µM | [7] 28.2 µM
inactive: [1] | [3] | [4]

CCCCc1ccc(N)cc1
inactive: [5] | [6] | [7] | [9] | [3] | [4]

CC(=O)C=CC1=C(C)CCCC1(C)C
inactive: [6] | [7] | [9] | [3] | [4]

OCCOCCOCCOCCO
inactive: [6] | [7] | [2] | [9]

CCCCCCCCCCCCCC(=O)O
active: [10] 81.8 µM
inactive: [6] | [7] | [9] | [3] | [4]

CSc1nc(NC2CC2)nc(NC(C)(C)C)n1
inactive: [2] | [3] | [4] | [12] | [13]

O=C(O)CCCCCCCC(=O)O
inactive: [5] | [9] | [3] | [4]

COc1cc(C(C)(C)C)c(O)c(C(C)(C)C)c1
inactive: [10] | [3] | [4]

CCCCOCCOCCOCCOCCO
inactive: [6] | [7] | [9] | [3] | [4]

CC(C)(N)CO
inactive: [6] | [7] | [10] | [3] | [4]

CC(C)(C)C(=O)c1ccccc1
inactive: [6] | [7] | [9]
